A selection: hits, their analogues and other compounds. The true share with any hit is near 7.3%.
ELG1 genotox – qHTS screen for small molecules that induce genotoxicity in human embryonic kidney (HEK293T) cells expressing luciferase-tagged ELG1 | HEK293T ELG1-luciferase reporter, luminescence, 16 h | Potency, µM (doses to about 46 µM), for inactives: at the top dose activity change, positive = activation, hits mostly activators | actives 1.3% (n = 330,000) | AID 504466, 2011; further: % of control where 0% means no effect; nearly all actives have a fitted effect of over 60% in size
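16 hr compound incubation (37 °C, 5% CO2) of HEK293T cells carrying luciferase-tagged ELG1; luciferase then measured by ONE-Glo luminescence after 30 min at RT.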
FLuc counter – qHTS profiling assay for firefly luciferase inhibitor/activator using purifed enzyme and Km concentrations of substrates (counterscreen for miR-21 project); Potency, µM (top dose mostly 57.5 µM), for inactives: at the highest dose activity change, negative = inhibition, most hits filed as inhibitors; AID 588342, 2011; purified FLuc, Km substrates, luminescence inhibition; actives 6.9% (n = 360,000);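 further: plate controls were vehicle for no effect and reference inhibitor for full effect; nearly all actives have a fitted effect of over 55% in size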
Target sequence (P08659 whole entry, looked up): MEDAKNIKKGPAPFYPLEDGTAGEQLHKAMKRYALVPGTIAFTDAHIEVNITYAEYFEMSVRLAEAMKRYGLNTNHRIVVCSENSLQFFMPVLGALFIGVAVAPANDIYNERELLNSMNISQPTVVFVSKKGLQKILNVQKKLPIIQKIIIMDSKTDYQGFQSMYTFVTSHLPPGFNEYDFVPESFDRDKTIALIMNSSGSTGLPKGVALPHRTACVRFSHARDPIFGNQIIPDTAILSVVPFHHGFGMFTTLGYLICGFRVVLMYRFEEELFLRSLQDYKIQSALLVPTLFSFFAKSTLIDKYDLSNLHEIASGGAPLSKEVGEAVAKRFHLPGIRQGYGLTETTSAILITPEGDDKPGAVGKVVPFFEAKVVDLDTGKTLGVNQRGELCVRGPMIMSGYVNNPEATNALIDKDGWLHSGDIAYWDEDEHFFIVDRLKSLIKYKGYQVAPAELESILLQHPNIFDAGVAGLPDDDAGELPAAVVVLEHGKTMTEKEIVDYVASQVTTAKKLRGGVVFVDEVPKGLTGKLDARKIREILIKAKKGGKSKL
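Purified P. pyralis luciferase (10nM final) with 10uM D-luciferin and 10uM ATP (Km levels) in 50mM Tris acetate pH 7.5, 10mM Mg acetate, 0.01% Tween-20, 0.05% BSA; qHTS 6-point titration, ~60 µM downward; luminescence read.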
Luc counter – Counterscreen for Luciferase (Kinase-Glo TM) Inhibition. Luciferin 4-monooxygenase (Photuris pensylvanica), Q27757. Kinase-Glo luciferase, ATP luminescence, 8 min. Potency, µM (highest dose often 38.3 µM), without a hit: top-dose activity change, negative = inhibition, actives largely listed as inhibitors. actives 0.28% (n = 200,000); further: on the % scale 0 is the no-effect control and ±100 the full control effect; nearly all actives have a fitted effect of over 60% in size
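Substrate mix (final 50 mM imidazole pH 7.2, 50 mM KCl, 7 mM MgCl2, 10 uM ATP, 0.01% Tween 20, 0.05% BSA) plus pin-tool compound, then Kinase-Glo detection mix; 8 min ambient, luminescence read.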
SMN2 splice enh – qHTS Assay for Enhancers of SMN2 Splice Variant Expression | Potency, µM (highest dose often 46.1 µM), for the others: top-dose activity change, positive = activation, actives largely listed as activators | actives 2.8% (n = 210,000) | HEK293 SMN2-luciferase splicing reporter, luminescence, 30-36 h; further: % of control where 0% means no effect; nearly all actives have a fitted effect of over 55% in size
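HEK293 cells carry an SMN2 minigene-luciferase reporter in which exon 7 inclusion puts luciferase in frame. Cells were seeded at 2000 cells/well, attached for 10-12 hours, then exposed to compounds for 30-36 hours at 37C before ONE-Glo luminescence.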
Rab9 promoter act – qHTS Assay for Rab9 Promoter Activators; Potency, µM (doses to about 9.22 µM), inactives show at the top dose activation, negative = inhibition, most hits filed as activators; Huh7 Rab9 promoter-luciferase reporter, luminescence, 24 h; actives 2.8% (n = 320,000); AID 485297, 2010; further: % of control where 0% means no effect; nearly all actives have a fitted effect of over 60% in size
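Measured in stably transfected Huh7 cells bearing a Rab9 promoter–luciferase construct: 24 h compound treatment at 37 °C, followed by luminescence detection.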
NPC1 prom act – qHTS Assay for NPC1 Promoter Activators; actives 2.4% (n = 320,000); Huh7 NPC1 promoter luciferase reporter, 24 h; AID 485313, 2010; Potency, µM (highest dose often 9.22 µM), for the others: at the top dose activation, most hits filed as activators; further: % of control where 0% means no effect; nearly all actives have a fitted effect of over 60% in size
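Luminescence read-out of NPC1 promoter-driven luciferase in stably transfected Huh7 cells; compounds delivered in DMSO and left 24 h at 37C, 5% CO2, qHTS titration format.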
Active calls of the source: *; u = inconclusive; x = no result given; [ ] = remark or other dose. The call rests on the fitted dose curve; in most records, active means well fitted curve in the direction sought with a large enough effect; inconclusive means small, poorly fitted or top-dose-only effect, or another doubt; inactive means no such curve, though single readings can be large; an effect the other way counts as inactive or inconclusive. Potency means the concentration at half of the fitted maximal effect.

SMILES	ELG1 genotox	FLuc counter	Luc counter	SMN2 splice enh	Rab9 promoter act	NPC1 prom act
CC(C)(C)c1ccc(NC(=O)c2ccccc2)c([N+](=O)[O-])c1	-10%	4.3µM*	-6%	8%	0.5µM*	0.45µM*
Cc1cccc2sc(NC(=O)c3ccc(Cl)s3)nc12	7%	u	-1%	-33%	21%	2%
COc1ccc2nc(NC(=O)CSc3ccccc3)sc2c1	u	17µM*	3%	-11%	13%	17%
Cc1ccc2nc(N3C(=O)C(O)=C(C(=O)c4ccco4)C3c3cccs3)sc2c1 (stereo unspecified)	12%	17µM*	0%	0%	16%	-3%
Brc1cc(Oc2cc(Br)c(Br)c(Br)c2Br)c(Br)c(Br)c1Br	x	x	x	2%	x	x
Cc1ccccc1-c1nc2cc(NC(=O)Cc3ccc(Cl)cc3)ccc2o1	x	-10%	x	-4%	x	x
CC(=O)c1ccc(NC(=O)c2ccc(C)c(Br)c2)cc1	u	6µM*	-1%	11µM*	0.79µM*	2.5µM*
CCOc1ccc(OCc2ccc(C(=O)NCc3ccncc3)o2)cc1	u	-21%	3%	16%	u	u
Cc1ccc2[nH]c3c(N4CCOCC4)ncnc3c2c1	6%	17µM*	-6%	-42%	3%	1%
O=C(N=Nc1c(O)[nH]c2ccccc12)c1ccc2c(c1)OCO2	u	0.6µM*	10µM*	11µM*	0.56µM*	2.2µM*
COC(=O)CC1c2ccccc2C=C(/C=C/c2ccc3c(c2)OCO3)N1C(=O)OC (stereo unspecified)	x	x	-5%[7.66 µM]	-11%[9.22 µM]	x	x
CSc1ncc(C(=O)Nc2ccc(C)c(Cl)c2)c(-c2ccccc2)n1	x	-13%	x	x	x	x
CCOc1ccccc1NC(=O)NC(CC)c1c(-n2cccc2)sc2c1CCN(C)C2 (stereo unspecified)	x	1%	x	x	x	x
Cc1cc(C(=O)N/N=C/c2cccnc2)c2ccccc2n1	-2%	-3%	x	x	0%	-6%
CCOc1ccccc1N1CCN(C(=O)CCCc2nc3ccccc3s2)CC1	-9%	-1%	1%	-11%	0%	-3%
CC(=O)Nc1ccc(NC(=O)CSc2nnc(NC(=O)c3ccc(Br)o3)s2)cc1	6%	2.1µM*	x	x	-3%	-3%
Cc1ccc(NC(=O)NC2CCCCC2)cc1Cl	3.7µM*	u	-1%	13µM*	u	3.2µM*
Clc1nnc(NN=C2CCCC2)c2ccccc12	2%	u	-4%	-9%	1%	-6%
Nc1nnc(CC(=O)N/N=C/c2cccc(OCCOc3ccccc3)c2)s1	0%	4%	6%	10µM*	3.2µM*	u
CCCCCc1nn2cc(-c3ccccc3)nc2s1	x	0.43µM*	x	7.1µM*	x	x
COc1ccc(Cl)cc1NC(=O)Nc1ccc(C(=O)N2CCCC2)cc1	-6%	21µM*	x	x	19%	20%
CC1=C(C(=O)N2CCN(c3cccc(C)c3C)CC2)C2(CCCCC2)OC1=O	x	-2%	x	-5%	x	x
Cc1ccc(C)c(Nc2cc(C)nc3ncnn23)c1	18%	0%	x	x	0.1µM*	u
O=C(CSc1nnc(CNC(=O)c2c(F)cccc2Cl)o1)Nc1ccccc1F	x	2%	x	10%	x	x
O=C(CS(=O)(=O)c1nc(-c2ccc(Cl)cc2)cn1-c1ccccc1)Nc1cccc(Cl)c1	x	u	x	13µM*	x	x
SMILES	ELG1 genotox	FLuc counter	Luc counter	SMN2 splice enh	Rab9 promoter act	NPC1 prom act
Cc1ccc2c(c1)NC(=O)c1cccnc1N2	u	12µM*	-2%	11µM*	u	3.2µM*
N/C(=N\OC(=O)c1ccco1)c1cccc(Br)c1	8.2µM*	6.7µM*	10%	u	18%	18%
O=C(COC(=O)COc1ccc(Cl)cc1)Nc1ccc2c(c1)OCCO2	-4%	-1%	x	x	-2%	0%
NC(=O)c1ccc(-c2noc(-c3cccc(Cl)c3)n2)cc1	u	u	x	x	u	2.5µM*
COc1ccc(-c2noc(-c3ccc(Cl)cc3)n2)cc1	5.6µM*	2.1µM*	-1%	11µM*	u	2.5µM*
COc1cc(CN(C(=O)c2ccc(OC(C)C)cc2)c2ccccn2)cc(OC)c1OC	x	-9%	x	x	x	x
Cc1ccc(/C(N)=N/OC(=O)c2cccc(Cn3cc(C(F)(F)F)ccc3=O)c2)cc1	2%	21µM*	x	x	10%	u
N[C@@H](Cc1cc(-c2ccc(Cl)cc2Cl)cc(CP(=O)(O)O)c1O)C(=O)O	x	x	3%	x	x	x
CCCCNc1ccc(-c2nc(-c3ccccn3)no2)cc1[N+](=O)[O-]	x	-3%	x	x	x	x
Cc1cccc(Cn2c(SCc3ccc(C(=O)NCc4ccccc4)cc3)nc3cccnc32)c1	x	2%	x	x	x	x
O=C(COC(=O)C1CCCCC1)NCCc1ccccc1	0%	17µM*	2%	-1%	-2%	1%
O=C(Nc1cccc2ccccc12)c1ccccc1	u	13µM*	-4%[7.66 µM]	-2%[9.22 µM]	3.5µM*	u
CN(C(=O)c1cccc(NC(=O)c2ccco2)c1)c1ccccc1	-3%	2%	x	x	3%	2%
CCOc1ccc(CNC(=O)CN2C(=O)C3CCCCN3c3ccc(C(=O)N4CCCC4)cc32)cc1 (stereo unspecified)	x	5%	x	x	x	x
O=C(Nc1ccc2c(c1)OCO2)Nc1cnccn1	u	u	-8%	58%	12%	15%
O=C1c2ccccc2C(=O)C1(CO)c1ccccc1	-8%	15µM*	-12%	166%	u	26%
CCOC(=O)c1ccc(-c2ccc(/C=N/NC(=O)CN(c3cccc(C)c3)S(C)(=O)=O)o2)cc1	14%	-3%	-1%	u	28%	15%
Cc1cc(N2CCN(c3ccccc3)CC2)n2cc(-c3ccccc3)nc2n1	-5%	24µM*	-5%	-10%	1%	1%
CC(C)(C)Nc1oc(-c2ccccc2)nc1-c1ccc(C(F)(F)F)cc1	x	x	-2%	9%	x	x
Cn1c(=O)c2c(ncn2CC(=O)Nc2cccc(Cl)c2Cl)n(C)c1=O	x	-3%	x	-3%	x	x
O=P1(O)Oc2c(c(-c3ccccc3)cc3ccc4ccccc4c23)-c2c(-c3ccccc3)cc3ccc4ccccc4c3c2O1	x	x	-1%	4%	x	x
Cc1ccc(C)c(N2CCN(C(=O)C3CCC(CNS(=O)(=O)c4ccc(Br)s4)CC3)CC2)c1 (stereo unspecified)	x	-1%	x	-20%	x	x
O=C(NCc1ccc(F)cc1)c1noc2c1CCCCC2	0%	-12%	2%	-5%	4%	1%
CCCC1c2ccc(C)n2CCN1C(=O)Nc1ccccc1Cl (stereo unspecified)	14%	12µM*	3%	u	26%	20%
COc1ccc(-c2cc(C(=O)N3CCOCC3)no2)cc1	0.41µM*	1.5µM*	x	x	0.45µM*	0.35µM*
